# Source: PubChem BioAssay
# ALOX12 inhib: inhibitors of human 12-lipoxygenase (ALOX12) | P18054 | purified 12-hLO, xylenol orange hydroperoxide absorbance | Potency, µM (titrated, usually from 57.1 µM), usual class: inhibitors | actives 0.12% (n = 150,000) | AID 1452; further: nearly all actives have a fitted effect of over 55% in size
#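 Purified human 12hLO (150 nM), preincubated 15 min with compound, then 40 uM arachidonic acid for 30 min, room temperature, Hepes pH 7.0 with 0.01% Triton X-100. Hydroperoxide detected by ferrous iron/xylenol orange; 573/405 nm absorbance ratio gives reaction progress.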
# GLA spleen mod: inhibits or activates alpha-galactosidase in human spleen homogenate. P06280. human spleen homogenate, 4MU-alpha-Gal fluorescence, 40 min. Potency, µM (series often up to 80 µM), hits mostly inhibitors. actives 0.008% (n = 240,000). AID 2107
#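 Human spleen homogenate (1 ug) as enzyme source, 4-methylumbelliferyl-alpha-D-galactopyranoside 1 mM final, citrate/phosphate pH 5.0 with 0.01% Tween-20. Compounds 40 min at 37C, NaOH/glycine stop; fluorescence Ex 365/Em 440, Hill-fit AC50.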
# PNC assembly inh: inhibitors of perinucleolar compartment assembly; PC3M PTB-GFP, PNC prevalence imaging, 16 h; active compounds read low; activity change (PNC), negative = inhibition, % at 10 µM; actives 3.1% (n = 140,000); AID 2417;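 active means readout at or below -70, meaning at least 70% loss of cells showing the perinucleolar compartment, a nuclear body marking cancer cells; inconclusive means readout between -30 and a set limit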
#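 Compounds are pinned in duplicate onto adhered PC3M cells stably expressing GFP-tagged PTB and incubated 16 h at 37 C. Cells are then fixed, nuclei stained with Hoechst, and PNC-positive cells counted.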
# GLA inh pH 4.5: blocks human alpha-galactosidase A at pH 4.5; P06280; purified enzyme, 4-MU-alpha-Gal fluorescence, pH 4.5; activity change, negative = inhibition, % at 105 µM; 230,000 tested, under 10 active; AID 1467
# ALDH1A1 block: blocks purified human ALDH1A1 activity; P00352; Purified ALDH1A1, NADH fluorescence, propionaldehyde substrate; Potency, µM (doses to about 75.3 µM), usual class: inhibitors; actives 7.3% (n = 220,000); active means well fitted inhibition curve with a large enough effect, not every such curve was filed as active; inconclusive means small, poorly fitted or top-dose-only effect, or another doubt; inactive means no such curve, though single readings can be large or run the other way
# Target sequence (P00352 whole entry, looked up): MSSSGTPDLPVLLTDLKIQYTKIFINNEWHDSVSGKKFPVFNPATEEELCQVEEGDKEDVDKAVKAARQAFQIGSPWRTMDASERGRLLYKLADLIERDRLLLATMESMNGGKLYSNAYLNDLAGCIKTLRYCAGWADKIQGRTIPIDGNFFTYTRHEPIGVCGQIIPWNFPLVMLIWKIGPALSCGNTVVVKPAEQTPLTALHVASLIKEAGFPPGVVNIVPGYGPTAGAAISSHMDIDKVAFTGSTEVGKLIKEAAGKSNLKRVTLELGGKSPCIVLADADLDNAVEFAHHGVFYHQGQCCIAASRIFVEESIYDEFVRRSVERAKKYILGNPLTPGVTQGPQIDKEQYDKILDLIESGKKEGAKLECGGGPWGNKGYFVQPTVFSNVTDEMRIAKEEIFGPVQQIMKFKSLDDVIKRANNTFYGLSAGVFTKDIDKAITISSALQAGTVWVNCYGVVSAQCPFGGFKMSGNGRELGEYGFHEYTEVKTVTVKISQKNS
# HPGD block: blocks human HPGD enzyme activity. P15428. purified HPGD, NADH fluorescence kinetic, PGE2 substrate. Potency, µM, actives largely listed as inhibitors. actives 4.3% (n = 150,000); active means well fitted inhibition curve with a large enough effect, not every such curve was filed as active; inconclusive means small, poorly fitted or top-dose-only effect, or another doubt; inactive means no such curve, though single readings can be large or run the other way
#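 NADH formation kinetics: reaction with 30 uM PGE2 and 1 mM NAD+ (final), 20 nM enzyme, Tris-HCl pH 8 with Tween 20, after 15 min compound preincubation at room temperature. Fluorescence change, last versus first of five reads.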
# Hits are given with their value; – = inactive; ? = inconclusive; · = no result shown; [ ] = another dose, or the depositor's remark. A selection: hits, their analogues and other compounds. The true share with any hit is near 10%. Unless noted, the call rests on the fitted dose curve; in most records, active means well fitted curve in the direction sought with a large enough effect; inconclusive means small, poorly fitted or top-dose-only effect, or another doubt; inactive means no such curve, though single readings can be large; an effect the other way counts as inactive or inconclusive.
SMILES,ALOX12 inhib,GLA spleen mod,PNC assembly inh,GLA inh pH 4.5,ALDH1A1 block,HPGD block
CC(Cl)(Cl)Cl,–,–,·,·,–,–
COc1ccc(/C=C2\C(=O)NC(=S)N(C)C2=O)cc1C,·,–,·,–,7.9µM,·
Cc1cccc(N2C(=O)NC(=O)C3(Cc4cc(C)ccc4N(C)C3)C2=O)c1 (configuration not stated),–,–,–,–,8.9µM,·
Cc1cc(N2CCCC2)ccc1C=C(C#N)C#N,·,–,·,–,–,·
COc1ccccc1CC1/C(=N/O)C2CCN1CC2 (configuration not stated),–,–,–,–,?,–
CCOC(=O)c1ccc(N=Cc2c(O)n(-c3ccccc3F)c(=S)[nH]c2=O)cc1,–,–,–,–,–,–
Cl/C=C\Cl,–,–,·,·,–,–
c1ccc(-c2ccccc2)cc1,–,–,·,·,?,–
C=CC(=O)OCC(CO)(COC(=O)C=C)COC(=O)C=C,–,–,·,·,0.4µM,–
N#CC(C#N)=Cc1ccc(C=C(C#N)C#N)cc1,·,–,·,–,0.35µM,·
CCCN(C/C=C\I)[C@@H]1CCc2ccc(O)cc2C1,–,–,·,–,–,–
BrCCBr,–,–,·,·,–,–
C[C@@H](Cc1cccc(C(F)(F)F)c1)NCCCc1ccccc1,–,–,·,–,–,–
CCOc1cncc(/C=C/CCNC)c1,·,–,·,·,·,·
COc1ccc(/C=C2/Sc3ccc(C(=O)N4CCc5ccccc5C4)cc3NC2=O)cc1,–,–,–,–,–,15.8µM
CCCSC(=O)Cl,–,–,·,·,–,–
Cc1nn(-c2ccccc2)c2c1C(c1ccc(F)cc1F)C(C#N)=C(N)O2 (configuration not stated),–,–,?,–,12.6µM,28.2µM
O=c1[nH]c(=O)n(-c2ccc(Cl)cc2)c(O)c1C=Nc1ccc(S(=O)(=O)Nc2nccs2)cc1,–,–,?,–,?,22.4µM
CCOC(=O)c1ccc(N2C(=O)CC(N3CCC(O)(c4ccc(Br)cc4)CC3)C2=O)cc1 (configuration not stated),–,–,–,–,1.6µM,?
CN1C(=O)/C(=C/c2ccc(N3CCCCCC3)o2)C(=O)NC1=S,–,–,–,–,?,–
COC(=O)C(O)(c1ccc(NC(=S)NC(=O)c2ccccc2)cc1)C(F)(F)F (configuration not stated),?,–,–,–,25.1µM,–
CNc1ccc2oc(C[C@@H]3OC4(CC[C@@H]3C)O[C@H]([C@@H](C)C(=O)c3ccc[nH]3)[C@H](C)C[C@H]4C)nc2c1C(=O)O (some centres not stated),·,–,·,·,?,·
CCN(CC)S(=O)(=O)c1ccc(N=Cc2c(O)n(-c3ccccc3)c(=O)[nH]c2=O)cc1,–,–,?,–,22.4µM,–
CCOC(=O)c1c(/N=C/c2c(O)n(-c3ccc(F)cc3)c(=S)[nH]c2=O)sc2c1CCCC2,–,–,–,–,18µM,–
[O-][Cl+]O,–,–,·,·,–,–
SMILES,ALOX12 inhib,GLA spleen mod,PNC assembly inh,GLA inh pH 4.5,ALDH1A1 block,HPGD block
C=CC1CC=CCC1 (configuration not stated),–,–,·,·,22µM,–
CC1CCc2c(sc3nc(CSc4n[nH]c(N)n4)[nH]c(=O)c23)C1 (configuration not stated),–,–,-95,–,?,–
CN1CC[C@@]2(C)c3cc(OC(=O)Nc4ccccc4)ccc3N(C)[C@@H]12,·,–,·,·,11µM,·
COc1cc2cc(c1Cl)N(C)C(=O)C[C@H](OC(=O)C(C)C)[C@]1(C)O[C@@H]1[C@@H](C)[C@H]1C[C@](O)(NC(=O)O1)[C@@H](OC)/C=C\C=C(\C)C2,–[11.4 µM],·,·,·,–[13.5 µM],–
Cc1c([C@@H](C)[C@H]2NC[C@H](C)C[C@@H]2O)ccc2c1C[C@@H]1[C@H]2CC=C2C[C@@H](O)CC[C@@]21C,–[11.4 µM],·,·,·,·,·
CN1C(=O)C(=Cc2ccccc2OCc2ccc(Cl)cc2)C(=O)N(C)C1=O,–,–,–,–,17.8µM,22.4µM
C=CC=O,–,–,·,·,0.0224µM,–
O=C(O)C(Oc1nc(=S)[nH]c(=S)[nH]1)(c1ccc(Cl)cc1)c1ccc(Cl)cc1,–[11.4 µM],·,·,·,–[13.5 µM],–
O=c1c2ccccc2nc(-c2ccco2)n1-c1ccccc1,–,–,–,–,–,–
c1ccc2c(c1)CN1CCCC1=N2,–,–,·,–,–,–
CCCCN1C(=O)/C(=C/c2ccc(N3CCCCCC3)cc2)C(=O)NC1=S,–,–,–,–,0.2µM,–
CCc1cccc(C)c1N(C(=O)CCl)C(C)COC (configuration not stated),–,–,·,–,–,–
CN(C)c1ccc(P(=O)(Nc2ccc([N+](=O)[O-])cc2)N2CCOCC2)c(NC(=O)c2cccs2)c1 (configuration not stated),–,–,-80.1,–,–,?
O=C1CC(N2CCC(n3c(=O)[nH]c4ccccc43)CC2)C(=O)N1c1ccc(F)cc1 (configuration not stated),–,–,?,–,–,–
COC(=O)c1ccccc1OP1(=O)COc2ccccc2OC1,–,–,–,–,–,–
Nn1c(COc2ccc(Cl)cc2)n[nH]c1=S,·,–,·,–,25.1µM,·
NC1CCCCC1N (configuration not stated),·,–,·,·,·,·
CN1CCN(c2ccc3nc(-c4ccc5nc(-c6ccc(O)cc6)[nH]c5c4)[nH]c3c2)CC1,–[11.4 µM],·,·,·,?,?
COc1ccc(OCc2n[nH]c(=S)n2Cc2ccco2)cc1,·,–,·,–,?,·
O=[N+]([O-])c1cccc(CN2CCN(Cc3ccc(Cl)cc3)CC2)c1,·,–,·,–,?,·
COc1ccc(N=Cc2c(O)n(-c3ccc(C)cc3)c(=O)[nH]c2=O)cc1,·,–,·,–,?,·
CCCc1[nH]nc2c1C1(C(=O)N(CC(N)=O)c3ccccc31)C(C(=O)OC)=C(N)O2 (configuration not stated),–,–,-91.1,–,–,–
Cc1ccc(C(=O)NC(O)C(Cl)(Cl)Cl)cc1 (configuration not stated),–,–,?,–,–,14µM
BrCC(Br)(Br)Br,–,–,·,·,2µM,–
COc1ccc(C2NCc3ccc4c(c3-n3cccc32)OCO4)cc1O (configuration not stated),–,–,-108,–,–,–
SMILES,ALOX12 inhib,GLA spleen mod,PNC assembly inh,GLA inh pH 4.5,ALDH1A1 block,HPGD block
COCCn1c(SCc2ccccc2Cl)nc2c1c(=O)[nH]c(=O)n2C,–,–,–,–,14.1µM,?
O=C=NCCCCN=C=O,·,–,·,·,·,·
O=C1c2ccccc2C(Nc2ccc(S(=O)(=O)N3CCCCCC3)cc2)N1c1ccccn1 (configuration not stated),–,–,-93.3,–,0.794µM,–
COc1cccc(C(=O)N2CCC3(CC2)OCCO3)c1,·,–,·,–,·,·
Cc1onc(-c2ccccc2)c1C(=O)NC1C(=O)N2C(C(=O)O)C(C)(C)S[C@@H]12 (some centres not stated),–,–,·,–,–,–
NC[C@@H](Cc1ccccc1)P(=O)(O)O,–[11.4 µM],·,·,·,–[13.5 µM],–
CCCCCCCCCC[n+]1cccc([C@@H]2CCCN2C)c1,·,–,·,·,·,·
CC[C@@H]1CN2CCc3cc(OC)c(OC)cc3[C@@H]2C[C@@H]1C[C@H]1NCCc2cc(OC)c(OC)cc21,–,–,·,–,–,–
Cc1cc(N2CCCCC2)ccc1C=C1C(=O)N(C)C(=S)N(C)C1=O,–,–,–,–,32µM,14µM
CC(C)CN(CC(C)C)c1ccc(C=C2C(=O)NC(=S)NC2=O)cc1[N+](=O)[O-],?,–,–,–,11.2µM,8.91µM
C=C(C)CCl,–,–,·,·,–,–
CCOP(=S)(OCC)SCSC(C)(C)C,–,–,·,·,?,–
Cc1cccc(C)c1OCc1n[nH]c(=S)n1N,·,–,·,–,25.1µM,·
